This is part of a sample that, as a whole, favours compounds with a hit. Of some 83,000 tested, about 20% had one in any assay.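 Growth was measured after 48 h exposure to one concentration of compound in 96-well plates. Values under 10 count as active.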 A number with no mark means an inactive call. The source made the active and inactive calls.
Legend:
Assay in all cases: NCI-60 one-dose screen, 48 h (100 = growth as untreated, 0 = no growth, -100 = all killed)
Conditions in all cases: 10 µM unless noted
[1] = system: HCT-15 colon
[2] = system: HT29 colon
[3] = system: SNB-75 CNS
[4] = system: SNB-19 CNS
[5] = system: U251 CNS
[6] = system: PC-3 prostate
[7] = system: SK-MEL-5 melanoma
[8] = system: UACC-62 melanoma
[9] = system: LOX IMVI melanoma
[10] = system: SK-MEL-28 melanoma

| SMILES | growth [1] | growth [2] | growth [3] | growth [4] | growth [5] | growth [6] | growth [7] | growth [8] | growth [9] | growth [10] |
| --- | --- | --- | --- | --- | --- | --- | --- | --- | --- | --- |
| C=C1C(=O)O[C@H]2[C@H]1CC/C(COC(=O)n1ccnc1)=C\CC[C@@]1(C)O[C@@H]21 | 83.5% | 100% | 92.8% | 99% | 99.1% | 90.1% | 98.5% | 91.6% | 90.4% | 102% |
| COc1ccc2c(c1)C1(C(=O)N2)C(C#N)=C(c2ccccc2)Nc2c1c(-c1ccccc1)nn2-c1ccccc1 (stereo unspecified) | 85% | 43% | 33.8% | 59.7% | 9.08% (active) | 7.28% (active) | 58.6% | 85.1% | 52.7% | 42.9% |
| CCOC(=O)NCCc1nc2c([nH]1)c(=O)n(C)c(=O)n2C | 97.6% | 98.5% | 91% | 107% | 108% | 91% | 102% | 100% | 94.9% | 102% |
| O=C(Nc1cc(Br)ccn1)c1cc2cc(Nc3nc(-c4ccccc4)nc4ccccc34)ccc2oc1=O | 107% | 104% | 92.3% | 107% | 107% | 93.6% | 101% | 103% | 83.8% | 114% |
| O=C(CCc1nnco1)c1nc2ccc([N+](=O)[O-])cc2[nH]1 | 105% | 103% | 104% | 108% | 107% | 96.1% | 109% | 96.7% | 93.2% | 111% |
| CN(C)c1ccc(-c2ccc3[nH]c(=O)nc(-c4ccc(F)cc4)c3c2)cn1 | 33.2% | 11% | 11.2% | 36.2% | 31.3% | 41.7% | 20.3% | 28.4% | 41.3% | 69.2% |
| CN(CCC#N)C(=O)Nc1ccccc1 | 104% | 94.6% | 99.2% | 109% | 102% | 99.5% | 110% | 101% | 96.2% | 112% |
| O=C1Nc2ccccc2C12C=C(c1ccccc1)Nc1c2c(-c2ccccc2)nn1-c1ccccc1 (stereo unspecified) | 53.4% | 46.1% | 71% | 64.3% | 41.6% | 32.2% | 68.4% | 91.9% | 65.2% | 82.2% |
| O=C1CC23OC(C(O)c4ccccc4N12)C1C(c2ccccc2)=NOC13 (stereo unspecified) | 29.7% | 13.9% | 33.4% | 44% | 40.2% | 50% | 31.7% | 28.2% | 37.8% | 64.1% |
| COc1ccc2nc3nc4ccc[nH]c4cc3c2c1 | 82.9% | 97.7% | 82.5% | 105% | 94.8% | 93.2% | 88.6% | 105% | 95.1% | 110% |
| CN(C)C(CNc1oc(-c2cccc3ccccc23)nc1C#N)c1ccco1 (stereo unspecified) | 79.8% | 72.1% | 71.5% | 101% | 80.4% | 89.5% | 91.7% | 91.3% | 95.8% | 96.3% |
| CCn1cc(C(=O)O)c(=O)c2cc(F)c(N3CCN(CC(=O)Nc4ccc(/C(C)=N/OC)cc4)CC3)cc21 | 90.5% | 94% | 76.8% | 91.7% | 94.3% | 85.5% | 96.4% | 90.5% | 80% | 100% |
| CC(C)Cc1cc(CNC(=O)C2[C@H]3CN(C(=O)c4ccccc4)C[C@@H]23)nn1-c1ccccc1 (stereo partly specified) | 99.3% | 66.5% | 105% | 107% | 90.1% | 90.8% | 99% | 88.2% | 91.9% | 93.5% |
| O=C1NC(c2ccc(F)cc2)N=C2C(c3ccccc3)=NOC12 (stereo unspecified) | 103% | 98.7% | 101% | 103% | 101% | 104% | 105% | 102% | 108% | 115% |
| N#CC1(C#N)C2=C(CCCC2)NC(c2c(F)cccc2Cl)C1(C#N)C#N (stereo unspecified) | 66.9% | 17.3% | 51.1% | 69.2% | 60.7% | 72.1% | 63.9% | 40.8% | 53.4% | 65.8% |
| COc1cc(C2=NN(C=O)C(c3cccc(Nc4ccnc5cc(C(F)(F)F)ccc45)c3)C2)cc(OC)c1OC (stereo unspecified) | 49.2% | 15.3% | 77.7% | 64.2% | 55.8% | 31.7% | 43% | 75.4% | 43.1% | 50.6% |
| CC(C)C1=C[C@@]23CC[C@H]4[C@](C)(COCCC#N)CCC[C@]4(C)[C@H]2C[C@@H]1[C@@H]1[C@H]3[C@@H](OCCC#N)CC[C@@H]1OCCC#N | 22.8% | 12.1% | 80.3% | 50.3% |  | 9.6% (active) | 39.1% | 45.3% | 40.1% |  |
| O=C(Nc1cc(=O)[nH]c(=O)[nH]1)C(Cl)Cl | 103% | 102% | 96.9% | 99% | 99.5% | 92% | 102% | 88.9% | 100% | 111% |
| COc1cc(NC(=O)Nc2cnc(Nc3ccc(N4CCOCC4)cc3)nc2Oc2ccc(F)cc2)cc(OC)c1 | 104% | 86.9% | 100% | 96% | 78.8% | 83% | 80.6% | 106% | 91% | 106% |
| O=C1C(=O)c2c(nc3ccc(Br)cn23)-c2ccccc21 | -75.7% (active) | -29.1% (active) | -95.3% (active) | -86.4% (active) | -100% (active) | -63.4% (active) | -97.6% (active) | -87.6% (active) | -76.6% (active) | -60% (active) |
| NC(=O)c1ccc(C2C3=C(CCCC3=O)OC3=C2C(=O)c2ccccc2C3=O)cc1 (stereo unspecified) | 53.8% | 29.7% | -1.57% (active) | 49.6% | 0.896% (active) | 12.3% | -93.9% (active) | -38.8% (active) | -19.3% (active) | 59.6% |
| O=C1CS/C(=N/c2nnc(-c3ccc(O)cc3)s2)N1 | 101% | 103% | 111% | 108% | 101% | 99.5% | 102% | 108% | 92.2% | 110% |
| COc1ccc(NC(=O)c2ccc(Nc3ncnc4[nH]c(C)c(C)c34)cc2)cc1 | 103% | 103% | 93.5% | 105% | 101% | 109% | 98.6% | 99.6% | 104% | 102% |
| NCCN1CCNCC1 | 100% | 98.4% | 92.2% | 95.9% | 102% | 92% | 109% | 98.1% | 101% | 109% |
| CC[C@]12C=CCN3CC[C@@]4(c5ccc(OC)cc5N(C)[C@H]4[C@@](O)(C(=O)OC)[C@@H]1OC(=O)CCC(=O)O[C@H]1CC[C@H]4[C@@H]5CC[C@H]6CC(=O)CC[C@]6(C)[C@H]5CC[C@]14C)[C@@H]32 | 15.1% | -2.17% (active) | 41.9% | 37.5% |  | 12.3% | 7.1% (active) | 29.3% | 27.9% |  |
| Cc1cccc2nc3c(n12)C(=O)C(=O)c1ccccc1-3 | 40.8% | 78% | 136% | 61.3% | 43% | 40.2% | 30.2% | -57.4% (active) | 6.44% (active) | 85.7% |
| CCCCn1c(=O)c(/C=C/C(=O)/C=C/c2ccc(OC)cc2)cc2cc(Cl)ccc21 | 27.5% | 9.75% (active) | 84.9% | 47.5% | -13.4% (active) | 39.5% | 78.9% | 76.2% | 9.25% (active) | 115% |

Source: PubChem BioAssay (NCI)
